# According to PubChem BioAssay (NCI):
# About 83,000 compounds went through this panel and 20% of them were active in at least one assay; those are over-represented in the sample as a whole.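 Note: values are percent growth. 100 is the growth of untreated cells, values between 100 and 0 indicate rising inhibition; between -100 and 0 indicates cell death.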 A number with no mark means an inactive call. Active and inactive are the calls of the source. The calls were made as follows: active = growth percent below 10; inactive = the rest.
# How the values were obtained:
# Experiment in all cases: NCI-60 one-dose screen, 48 h (100 = growth as untreated, 0 = no growth, -100 = all killed)
# Details in all cases: 10 µM unless noted
# DU-145 prostate = test system: DU-145 prostate
# K-562 leukemia = test system: K-562 leukemia
# MALME-3M melanoma = test system: MALME-3M melanoma
# MDA-MB-231 breast = test system: MDA-MB-231 breast
# RXF 393 renal = test system: RXF 393 renal
# SF-268 CNS = test system: SF-268 CNS
# SF-295 CNS = test system: SF-295 CNS
# SF-539 CNS = test system: SF-539 CNS
# UACC-257 melanoma = test system: UACC-257 melanoma
# M14 melanoma = test system: M14 melanoma
# HCT-15 colon = test system: HCT-15 colon
# HT29 colon = test system: HT29 colon
# SNB-75 CNS = test system: SNB-75 CNS
# SNB-19 CNS = test system: SNB-19 CNS
# U251 CNS = test system: U251 CNS
# PC-3 prostate = test system: PC-3 prostate
# SK-MEL-5 melanoma = test system: SK-MEL-5 melanoma
# UACC-62 melanoma = test system: UACC-62 melanoma
# LOX IMVI melanoma = test system: LOX IMVI melanoma
# SK-MEL-28 melanoma = test system: SK-MEL-28 melanoma
Compound,growth (DU-145 prostate),growth (K-562 leukemia),growth (MALME-3M melanoma),growth (MDA-MB-231 breast),growth (RXF 393 renal),growth (SF-268 CNS),growth (SF-295 CNS),growth (SF-539 CNS),growth (UACC-257 melanoma),growth (M14 melanoma),growth (HCT-15 colon),growth (HT29 colon),growth (SNB-75 CNS),growth (SNB-19 CNS),growth (U251 CNS),growth (PC-3 prostate),growth (SK-MEL-5 melanoma),growth (UACC-62 melanoma),growth (LOX IMVI melanoma),growth (SK-MEL-28 melanoma)
CC1NC(=S)NC(=O)/C1=C/c1cc(=O)oc2c1ccc1ccccc12 (stereo not drawn),108%,94.6%,90.9%,95.1%,101%,97%,100%,96.8%,80.5%,94.9%,103%,87.7%,73.3%,103%,94.9%,72.8%,97.1%,99.1%,89.2%,115%
Nc1nnc(C(=O)c2cnc3n(c2=O)CCCCC3)s1,103%,92.3%,101%,90.4%,104%,96.6%,101%,94.3%,101%,96.7%,102%,115%,85.7%,102%,101%,101%,98.5%,93.3%,89%,106%
CC(=O)c1c(-c2ccc(OC(F)(F)F)cc2)nc2ccccn12,101%,113%,88.9%,94%,108%,94.3%,90.2%,92.3%,81.8%,89.8%,94.9%,74.2%,91.9%,99.1%,89.8%,95.1%,96.6%,105%,91.6%,90%
c1ccc2c(-c3c4ccsc4cc4[nH]c5ccccc5c34)c[nH]c2c1,66.3%,16%,46.7%,55%,32.2%,40.7%,26.7%,17.9%,66.9%,8.79% (active),24.7%,8.87% (active),20.3%,48.5%,38.7%,36.1%,31.9%,44.8%,26.9%,48.9%
C=C(C)[C@@H]1CC[C@]2(C(=O)O)CC[C@]3(C)[C@H](CC[C@@H]4[C@@]5(C)C[C@@H](CC#Cc6ccc(Br)cc6)C(=O)C(C)(C)[C@@H]5CC[C@]43C)[C@@H]12,40%,42.8%,-19.9% (active),0.351% (active),52.6%,72.1%,58.9%,61.1%,52.7%,5.57% (active),65.6%,30.7%,70.9%,40.7%,3.58% (active),28.7%,68.6%,–,52%,-35.5% (active)
COc1cc2c(cc1[N+](=O)[O-])-c1ccc([N+](=O)[O-])cc1/C2=N/NC(N)=S,79%,59.9%,93.7%,74.4%,68.2%,73.9%,43.6%,73%,75.5%,82.8%,72.3%,48.7%,48.7%,58.8%,47.1%,58%,63.1%,36.4%,43.5%,95.4%
O=c1[nH]c(=O)[nH]c(=S)[nH]1,105%,105%,98%,102%,107%,102%,102%,98.8%,101%,100%,103%,99.1%,96.5%,101%,103%,102%,102%,–,98.1%,102%
